Laboratory results published in PubChem BioAssay (Tox21).
Records with an inconclusive call do not appear. Active and inactive are the calls of the source. Unless noted, the call rests on the fitted dose curve; in most records, active means well fitted curve in the direction sought with a large enough effect in the repeat runs; inconclusive means weak or mixed curves; inactive means no such curve, though single readings can be large; an effect the other way counts as inactive or inconclusive.

Columns and labels:
[1] = biological target: Retinoic acid receptor RXR-alpha (Homo sapiens) (UniProt P19793); assay: qHTS assay to identify small molecule agonists of the RXR signaling pathway (AID 1159527; calls by dose curve; further: nearly all actives have a fitted effect of over 35% in size)
Sequence of Retinoic acid receptor RXR-alpha (Homo sapiens) (P19793 whole entry, looked up): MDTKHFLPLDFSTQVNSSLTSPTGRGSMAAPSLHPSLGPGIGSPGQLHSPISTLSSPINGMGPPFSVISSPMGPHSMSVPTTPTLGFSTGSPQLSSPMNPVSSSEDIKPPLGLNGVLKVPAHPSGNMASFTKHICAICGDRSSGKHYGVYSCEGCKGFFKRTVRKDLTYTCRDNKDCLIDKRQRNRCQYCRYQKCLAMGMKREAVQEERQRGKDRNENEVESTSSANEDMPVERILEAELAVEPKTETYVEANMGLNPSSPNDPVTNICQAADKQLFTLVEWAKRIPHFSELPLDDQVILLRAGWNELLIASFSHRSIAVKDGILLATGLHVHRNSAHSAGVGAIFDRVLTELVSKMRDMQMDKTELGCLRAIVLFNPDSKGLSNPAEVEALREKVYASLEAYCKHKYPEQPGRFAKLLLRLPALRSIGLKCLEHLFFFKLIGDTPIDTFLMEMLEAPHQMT
How it was run: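 Beta-lactamase reporter assay, agonist format. Engineered HEK 293T line, charcoal-stripped FBS at 2%, overnight (16 hr) exposure, fluorescence at 460 and 530 nm after 405 nm excitation.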

[2] = qHTS assay to identify small molecule agonists of the RXR signaling pathway - cell viability counter screen (AID 1159529);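 further: HEK 293T cells carrying an RXR-alpha UAS beta-lactamase reporter; series mostly up to about 77 µM; nearly all actives have a fitted effect of over 50% in size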
How it was run: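 Same-well viability check after the LiveBLAzer FRET read: CellTiter-Glo added, luminescence measured after 30 min at room temperature. Reporter HEK 293T cells had been treated with compounds for 16 hr following a 5 hr preincubation.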

[3] = qHTS assay to identify small molecule antagonists of the retinoid acid receptor (RAR) signaling pathway - cell viability counter screen (AID 1159551); further: nearly all actives have a fitted effect of over 35% in size
How it was run: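 Measured by luminescent ATP detection, viability reflects C3RL4 cells treated 6 h at 37 C with test chemicals in the presence of 1 uM (final) retinol.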

[4] = qHTS assay to identify small molecule antagonists of the retinoic acid receptor (RAR) signaling pathway (AID 1159552; further: nearly all actives have a fitted effect of over 50% in size)
How it was run: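 Readout: luciferase luminescence, 30 min post-reagent at RT. Setup: C3RL4 RARE reporter cells, compounds plus retinol 1 uM final, 6 hr incubation at 37 C and 5% CO2.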

[5] = qHTS assay to identify small molecule agonists of the retinoic acid receptor (RAR) signaling pathway (AID 1159553)
How it was run: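 6 hr compound exposure (DMSO vehicle) of overnight-plated C3RL4 RARE-luc cells at 37 C; luminescence quantified after 30 min RT with luciferase reagent.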

[6] = qHTS assay to identify small molecule antagonists of the estrogen related receptor (ERR) signaling pathway from Tox21 library - cell viability counter screen (AID 1224834); further: nearly all actives have a fitted effect of over 30% in size
How it was run: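 Seeded ERR cells were rested 6 h at 37 C/5% CO2 before compounds, positive and negative controls or DMSO were added. Incubation continued for 17.5 h, and viability was then quantified by CellTiter-Fluor fluorescence.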

[7] = qHTS assay to identify small molecule agonists of the constitutive androstane receptor (CAR) signaling pathway - cell viability counter screen (AID 1224836); further: series mostly up to about 92 µM; nearly all actives have a fitted effect of over 45% in size
How it was run: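 Compound titrations (15 concentrations) went onto HepG2-CYP2B6-hCAR cells 4 h after seeding, alongside PK11195 at a final 0.75 uM; a 23 h, 37 C/5% CO2 incubation preceded CellTiter-Fluor viability measurement.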

[8] = qHTS assay to identify small molecule antagonists of the constitutive androstane receptor (CAR) signaling pathway - cell viability counter screen (AID 1224837); further: series mostly up to about 92 µM; nearly all actives have a fitted effect of over 45% in size
How it was run: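 To flag cytotoxic false antagonists, HepG2 hCAR/CYP2B6-2.2kb cells were treated 23 hr with 15-concentration compound series and 50 nM CITCO at 37 C/5% CO2; CellTiter-Fluor fluorescence was the measured end point.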

[9] = biological target: Nuclear receptor subfamily 1 group I member 3 (Homo sapiens) (UniProt Q14994); assay: qHTS assay to identify small molecule agonists of the constitutive androstane receptor (CAR) signaling pathway (AID 1224839);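 further: HepG2 cells stably carrying human CAR and a CYP2B6 luciferase reporter; series mostly up to about 92 µM; nearly all actives have a fitted effect of over 15% in size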
Sequence of Nuclear receptor subfamily 1 group I member 3 (Homo sapiens) (Q14994 whole entry, looked up): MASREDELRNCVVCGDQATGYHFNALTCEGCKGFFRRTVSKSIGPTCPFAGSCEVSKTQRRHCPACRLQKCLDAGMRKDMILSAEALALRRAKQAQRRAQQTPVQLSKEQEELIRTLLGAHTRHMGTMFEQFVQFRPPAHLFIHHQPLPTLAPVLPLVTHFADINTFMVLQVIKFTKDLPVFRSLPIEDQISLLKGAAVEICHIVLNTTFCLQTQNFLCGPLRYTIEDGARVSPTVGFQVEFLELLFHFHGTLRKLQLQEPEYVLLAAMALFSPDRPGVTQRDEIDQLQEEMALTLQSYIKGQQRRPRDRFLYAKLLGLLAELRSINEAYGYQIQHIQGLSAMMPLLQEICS
How it was run: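 In this screen, CAR-driven CYP2B6 promoter activity is measured by luminescence in HepG2-CYP2B6-hCAR cells after 24 h with test compounds and 0.75 uM PK11195 (final concentration).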

[10] = qHTS assay to identify small molecule antagonists of the estrogen related receptor signaling pathway with the pleiotropic PPARgamma coactivator (PGC) from Tox21 10K library - cell viability counter screen (AID 1224840; active means well fitted cell-killing curve with a large enough effect in the repeat runs, not every such curve was filed as active; further: nearly all actives have a fitted effect of over 40% in size)
How it was run: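 Seeded PGC/ERR cells (2,000/well, 6 h, 37 C/5% CO2) get compound by pin tool; 17.5 h incubation at 37 C; CellTiter-Fluor added, 30 min, fluorescence measured.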

[11] = biological target: Thyrotropin receptor (Homo sapiens) (UniProt P16473); assay: qHTS assay to identify small molecule agonists of the thyroid stimulating hormone receptor (TSHR) signaling pathway (AID 1224843; calls by dose curve; further: nearly all actives have a fitted effect of over 45% in size)
Sequence of Thyrotropin receptor (Homo sapiens) (P16473 whole entry, looked up): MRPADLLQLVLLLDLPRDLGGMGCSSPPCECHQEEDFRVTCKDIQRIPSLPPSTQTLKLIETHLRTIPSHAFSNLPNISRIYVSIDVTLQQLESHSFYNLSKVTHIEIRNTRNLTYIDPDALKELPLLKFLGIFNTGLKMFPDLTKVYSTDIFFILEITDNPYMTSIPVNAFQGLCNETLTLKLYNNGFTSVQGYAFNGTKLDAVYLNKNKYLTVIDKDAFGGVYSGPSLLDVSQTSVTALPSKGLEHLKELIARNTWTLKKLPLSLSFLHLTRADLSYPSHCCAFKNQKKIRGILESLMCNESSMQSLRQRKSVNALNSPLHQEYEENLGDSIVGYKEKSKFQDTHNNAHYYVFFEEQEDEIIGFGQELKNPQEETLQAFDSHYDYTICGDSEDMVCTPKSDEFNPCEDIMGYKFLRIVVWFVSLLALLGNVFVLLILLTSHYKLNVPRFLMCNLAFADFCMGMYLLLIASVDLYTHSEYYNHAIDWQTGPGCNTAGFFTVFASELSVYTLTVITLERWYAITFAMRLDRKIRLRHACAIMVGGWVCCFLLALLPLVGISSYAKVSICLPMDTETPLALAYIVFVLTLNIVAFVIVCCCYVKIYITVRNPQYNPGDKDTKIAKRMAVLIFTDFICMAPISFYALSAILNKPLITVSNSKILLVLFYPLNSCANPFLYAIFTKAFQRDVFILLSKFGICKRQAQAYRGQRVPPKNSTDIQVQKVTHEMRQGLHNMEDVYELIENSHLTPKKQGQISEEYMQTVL
How it was run: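 HEK293/TSHR, 800 cells/well; cpd 30 min RT; add cAMP-d2 + anti-cAMP-cryptate, 1 h RT; fluorescence read on plate reader. 15-pt titration, n=3.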

[12] = qHTS assay to identify small molecule agonists of the hypoxia (HIF-1) signaling pathway - cell viability counter screen (AID 1224844; calls by dose curve; further: nearly all actives have a fitted effect of over 50% in size)
How it was run: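 HRE-bla ME-180; 0.5% dFBS; cpd 17 h, 37C, 5% CO2; CellTiter-Glo lum., 30 min RT, post-FRET read, same wells.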

[13] = qHTS assay to identify small molecule agonists of H2AX (AID 1224845; active means well fitted activation curve with a large enough effect in the signal ratio in the repeat runs, not every such curve was filed as active; the % refers to the signal ratio)
How it was run: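 Wild-type CHO-K1 cells, plated overnight, exposed 3hr at 37C to 15 concentrations (0.76% DMSO final). Lysed, then HTRF anti-pH2AX (S139) cryptate and anti-H2AX-d2 antibodies, 24 hr room temperature; 665/620 nm emission read.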

[14] = qHTS assay to identify small molecule agonists of the hypoxia (HIF-1) signaling pathway (AID 1224846; active means well fitted activation curve with a large enough effect in the signal ratio in the repeat runs, not every such curve was filed as active; the % refers to the signal ratio)
How it was run: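 Reporter induction in HRE-bla ME-180 cells is taken as agonism: cells sit 5 hrs after plating, receive compounds or DMSO only, incubate 17 hrs at 37C under 5% CO2, and are loaded with CCF4-AM for beta-lactamase FRET measurement.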

[15] = qHTS assay to identify small molecule agonists of H2AX - cell viability counter screen (AID 1224847; calls by dose curve; further: top concentration of the series differs between compounds; nearly all actives have a fitted effect of over 30% in size)
How it was run: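 Read-out: CellTiter-Glo luminescence, 30 min RT. Cells: wild-type CHO-K1, 1000/well, 10% FBS, plated overnight at 37C. Treatment: 15 concentrations, 3 hr, 37C, 0.76% DMSO.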

[16] = biological target: Luciferin 4-monooxygenase (Photinus pyralis) (UniProt P08659); assay: qHTS assay to identify small molecule inhibitors of firefly luciferase (AID 1224835); further: series mostly up to about 120 µM; nearly all actives have a fitted effect of over 25% in size
Sequence of Luciferin 4-monooxygenase (Photinus pyralis) (P08659 whole entry, looked up): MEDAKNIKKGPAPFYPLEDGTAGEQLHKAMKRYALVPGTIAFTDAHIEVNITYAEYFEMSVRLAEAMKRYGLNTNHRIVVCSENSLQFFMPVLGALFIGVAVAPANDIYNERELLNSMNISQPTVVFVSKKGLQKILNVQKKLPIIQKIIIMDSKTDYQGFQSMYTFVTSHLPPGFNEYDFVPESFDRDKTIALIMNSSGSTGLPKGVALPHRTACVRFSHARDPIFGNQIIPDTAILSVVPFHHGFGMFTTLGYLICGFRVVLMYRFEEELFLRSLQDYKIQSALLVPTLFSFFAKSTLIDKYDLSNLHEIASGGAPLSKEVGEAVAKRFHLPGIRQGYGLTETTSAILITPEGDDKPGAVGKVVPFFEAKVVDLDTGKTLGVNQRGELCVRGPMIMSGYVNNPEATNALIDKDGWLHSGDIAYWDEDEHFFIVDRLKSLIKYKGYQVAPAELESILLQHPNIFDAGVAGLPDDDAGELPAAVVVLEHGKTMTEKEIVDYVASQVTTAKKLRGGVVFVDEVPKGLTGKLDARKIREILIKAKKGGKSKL
How it was run: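 Biochemical qHTS: compounds run as interplate titrations against purified firefly enzyme, with D-luciferin and ATP each at its KM concentration. Light output recorded by CCD imaging.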

[17] = biological target: Nuclear receptor subfamily 1 group I member 3 (Homo sapiens) (UniProt Q14994); assay: qHTS assay to identify small molecule antagonists of the constitutive androstane receptor (CAR) signaling pathway (AID 1224838);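 further: HepG2 cells stably expressing hCAR with CYP2B6 luciferase reporter stimulated by CITCO; nearly all actives have a fitted effect of over 40% in size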
How it was run: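 Human hepatoma HepG2 cells expressing hCAR and a CYP2B6 promoter (2.2 kb) luciferase construct; compound titration (15 points) with 50 nM CITCO final, 24 h at 37 C/5% CO2; luminescence via ONE-Glo after 30 min at room temperature.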

[18] = qHTS assay to identify small molecule antagonists of the estrogen related receptor signaling pathway with the pleiotropic PPARgamma coactivator (PGC) from Tox21 10K library (AID 1224841; call rule not given here; further: series mostly up to about 92 µM; actives are mostly falling curves and most rising ones were filed inactive; nearly all actives have a fitted effect of over 50% in size)
How it was run: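 Test chemicals dissolved in DMSO were applied to pre-incubated (6 h) PGC/ERR cells at 2,000 cells/well for an 18 h, 37 C treatment; reporter luminescence was then read using One-Glo.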

[19] = qHTS assay to identify small molecule agonists of the estrogen related receptor signaling pathway with the pleiotropic PPARgamma coactivator (PGC) from Tox21 10K library (AID 1224842); further: nearly all actives have a fitted effect of over 15% in size
How it was run: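 PGC/ERR reporter cell line, 2,000 cells per well, incubated 6 h at 37 C before 23 nL compound in DMSO was added. After 18 h at 37 C, One-Glo luminescence read following 30 min at room temperature.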

[20] = qHTS assay to identify small molecule antagonists of the estrogen related receptor (ERR) signaling pathway from Tox21 library (AID 1224848); further: nearly all actives have a fitted effect of over 50% in size
How it was run: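 Compounds dissolved in DMSO are pin-transferred onto ERR reporter cells (2,000 per well) that have settled for 6 h at 37 C. Plates then incubate 18 h at 37 C before ONE-Glo luciferase reagent and a luminescence read 30 min later.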

Measured: Potency

CCCc1ccc(O)cc1
not listed: [16] | [17] | [18] | [19] | [20]
inactive: all other assays above

C=Cc1ccc(C(C)(C)C)cc1
not listed: [6] | [9] | [18] | [19] | [20]
inactive: all other assays above

CN(C)CCCO[C@@H]1[C@H]2OC(C)(C)O[C@H]2O[C@@H]1C(O)CO (some centres undefined)
not listed: [6] | [11] | [14]
inactive: all other assays above

Cc1cc(-c2ccccc2)nnc1NCCN1CCOCC1
not listed: [14] | [16] | [18] | [19] | [20]
inactive: all other assays above

CC(C)=CCC/C(C)=C/COC=O
not listed: [5] | [12] | [17] | [18] | [19] | [20]
inactive: all other assays above

O=C(O)CNC(=O)CNC(=O)CNC(=O)CSC(=O)c1ccccc1
not listed: [5] | [8] | [12] | [16] | [18] | [19] | [20]
inactive: all other assays above

O=C1NC(c2ccccc2)(c2ccccc2)C(=O)N1COP(=O)(O)O
not listed: [9] | [16] | [18] | [19] | [20]
inactive: all other assays above
